Data on five compounds can be found in PubChem BioAssay AID624160 (National Center for Advancing Translational Sciences (NCATS), 2012).

The list shows a part of the results. Records with an inconclusive call do not appear. Calls of active or inactive are those of the source. The call rests on the fitted dose curve; in most records, active means well fitted inhibition curve with a large enough effect; inconclusive means small, poorly fitted or top-dose-only effect; inactive means no such curve, though single readings can be large or run the other way.
Potency means the concentration at half of the fitted maximal effect.

This test deals with Histone-lysine N-methyltransferase 2A (Homo sapiens) (UniProt Q03164). Kind of test: qHTS Fluorescence Polarization (FP) Assay for Inhibitors of MLL CXXC domain - DNA interaction: Fluorescein FP. Further: nearly all actives have a fitted effect of over 80% in size. The following applies: MLL CXXC-DNA binding. The source says: The MLL (Mixed Lineage Luekemia) gene is involved in chromosomal translocation that results in either acute lymphoid leukemia (ALL) or acute myeloid leukemia (AML). Chromasomal translocation of MLL gene is responsible for the fusion of N-terminal MLL to more than 60 different partner genes in frame. Many of the MLL partner genes contain transcription activation domains or function as transcriptional activators. Despite the heterogeneity of fusion partners, the N-terminus of MLL fusion proteins always consists of the N-terminal menin binding motif and the CXXC domain. The MLL-CXXC domain specifically recognizes unmethylated CpG sequences of the HOX-A gene. Disruption of the MLL-CXXC and HOX-A gene interaction leads to down regulation of HOX-A gene expression and may potentially reverse leukemogenesis. We have miniaturized and optimized an in-vitro assay to screen for inhibitors of the MLL-CXXC domain and HOX-A DNA interaction, which could have utility in MLL fusion leukemias.
Sequence of Histone-lysine N-methyltransferase 2A (Homo sapiens) (Q03164 whole entry, looked up, the tested form may be a part): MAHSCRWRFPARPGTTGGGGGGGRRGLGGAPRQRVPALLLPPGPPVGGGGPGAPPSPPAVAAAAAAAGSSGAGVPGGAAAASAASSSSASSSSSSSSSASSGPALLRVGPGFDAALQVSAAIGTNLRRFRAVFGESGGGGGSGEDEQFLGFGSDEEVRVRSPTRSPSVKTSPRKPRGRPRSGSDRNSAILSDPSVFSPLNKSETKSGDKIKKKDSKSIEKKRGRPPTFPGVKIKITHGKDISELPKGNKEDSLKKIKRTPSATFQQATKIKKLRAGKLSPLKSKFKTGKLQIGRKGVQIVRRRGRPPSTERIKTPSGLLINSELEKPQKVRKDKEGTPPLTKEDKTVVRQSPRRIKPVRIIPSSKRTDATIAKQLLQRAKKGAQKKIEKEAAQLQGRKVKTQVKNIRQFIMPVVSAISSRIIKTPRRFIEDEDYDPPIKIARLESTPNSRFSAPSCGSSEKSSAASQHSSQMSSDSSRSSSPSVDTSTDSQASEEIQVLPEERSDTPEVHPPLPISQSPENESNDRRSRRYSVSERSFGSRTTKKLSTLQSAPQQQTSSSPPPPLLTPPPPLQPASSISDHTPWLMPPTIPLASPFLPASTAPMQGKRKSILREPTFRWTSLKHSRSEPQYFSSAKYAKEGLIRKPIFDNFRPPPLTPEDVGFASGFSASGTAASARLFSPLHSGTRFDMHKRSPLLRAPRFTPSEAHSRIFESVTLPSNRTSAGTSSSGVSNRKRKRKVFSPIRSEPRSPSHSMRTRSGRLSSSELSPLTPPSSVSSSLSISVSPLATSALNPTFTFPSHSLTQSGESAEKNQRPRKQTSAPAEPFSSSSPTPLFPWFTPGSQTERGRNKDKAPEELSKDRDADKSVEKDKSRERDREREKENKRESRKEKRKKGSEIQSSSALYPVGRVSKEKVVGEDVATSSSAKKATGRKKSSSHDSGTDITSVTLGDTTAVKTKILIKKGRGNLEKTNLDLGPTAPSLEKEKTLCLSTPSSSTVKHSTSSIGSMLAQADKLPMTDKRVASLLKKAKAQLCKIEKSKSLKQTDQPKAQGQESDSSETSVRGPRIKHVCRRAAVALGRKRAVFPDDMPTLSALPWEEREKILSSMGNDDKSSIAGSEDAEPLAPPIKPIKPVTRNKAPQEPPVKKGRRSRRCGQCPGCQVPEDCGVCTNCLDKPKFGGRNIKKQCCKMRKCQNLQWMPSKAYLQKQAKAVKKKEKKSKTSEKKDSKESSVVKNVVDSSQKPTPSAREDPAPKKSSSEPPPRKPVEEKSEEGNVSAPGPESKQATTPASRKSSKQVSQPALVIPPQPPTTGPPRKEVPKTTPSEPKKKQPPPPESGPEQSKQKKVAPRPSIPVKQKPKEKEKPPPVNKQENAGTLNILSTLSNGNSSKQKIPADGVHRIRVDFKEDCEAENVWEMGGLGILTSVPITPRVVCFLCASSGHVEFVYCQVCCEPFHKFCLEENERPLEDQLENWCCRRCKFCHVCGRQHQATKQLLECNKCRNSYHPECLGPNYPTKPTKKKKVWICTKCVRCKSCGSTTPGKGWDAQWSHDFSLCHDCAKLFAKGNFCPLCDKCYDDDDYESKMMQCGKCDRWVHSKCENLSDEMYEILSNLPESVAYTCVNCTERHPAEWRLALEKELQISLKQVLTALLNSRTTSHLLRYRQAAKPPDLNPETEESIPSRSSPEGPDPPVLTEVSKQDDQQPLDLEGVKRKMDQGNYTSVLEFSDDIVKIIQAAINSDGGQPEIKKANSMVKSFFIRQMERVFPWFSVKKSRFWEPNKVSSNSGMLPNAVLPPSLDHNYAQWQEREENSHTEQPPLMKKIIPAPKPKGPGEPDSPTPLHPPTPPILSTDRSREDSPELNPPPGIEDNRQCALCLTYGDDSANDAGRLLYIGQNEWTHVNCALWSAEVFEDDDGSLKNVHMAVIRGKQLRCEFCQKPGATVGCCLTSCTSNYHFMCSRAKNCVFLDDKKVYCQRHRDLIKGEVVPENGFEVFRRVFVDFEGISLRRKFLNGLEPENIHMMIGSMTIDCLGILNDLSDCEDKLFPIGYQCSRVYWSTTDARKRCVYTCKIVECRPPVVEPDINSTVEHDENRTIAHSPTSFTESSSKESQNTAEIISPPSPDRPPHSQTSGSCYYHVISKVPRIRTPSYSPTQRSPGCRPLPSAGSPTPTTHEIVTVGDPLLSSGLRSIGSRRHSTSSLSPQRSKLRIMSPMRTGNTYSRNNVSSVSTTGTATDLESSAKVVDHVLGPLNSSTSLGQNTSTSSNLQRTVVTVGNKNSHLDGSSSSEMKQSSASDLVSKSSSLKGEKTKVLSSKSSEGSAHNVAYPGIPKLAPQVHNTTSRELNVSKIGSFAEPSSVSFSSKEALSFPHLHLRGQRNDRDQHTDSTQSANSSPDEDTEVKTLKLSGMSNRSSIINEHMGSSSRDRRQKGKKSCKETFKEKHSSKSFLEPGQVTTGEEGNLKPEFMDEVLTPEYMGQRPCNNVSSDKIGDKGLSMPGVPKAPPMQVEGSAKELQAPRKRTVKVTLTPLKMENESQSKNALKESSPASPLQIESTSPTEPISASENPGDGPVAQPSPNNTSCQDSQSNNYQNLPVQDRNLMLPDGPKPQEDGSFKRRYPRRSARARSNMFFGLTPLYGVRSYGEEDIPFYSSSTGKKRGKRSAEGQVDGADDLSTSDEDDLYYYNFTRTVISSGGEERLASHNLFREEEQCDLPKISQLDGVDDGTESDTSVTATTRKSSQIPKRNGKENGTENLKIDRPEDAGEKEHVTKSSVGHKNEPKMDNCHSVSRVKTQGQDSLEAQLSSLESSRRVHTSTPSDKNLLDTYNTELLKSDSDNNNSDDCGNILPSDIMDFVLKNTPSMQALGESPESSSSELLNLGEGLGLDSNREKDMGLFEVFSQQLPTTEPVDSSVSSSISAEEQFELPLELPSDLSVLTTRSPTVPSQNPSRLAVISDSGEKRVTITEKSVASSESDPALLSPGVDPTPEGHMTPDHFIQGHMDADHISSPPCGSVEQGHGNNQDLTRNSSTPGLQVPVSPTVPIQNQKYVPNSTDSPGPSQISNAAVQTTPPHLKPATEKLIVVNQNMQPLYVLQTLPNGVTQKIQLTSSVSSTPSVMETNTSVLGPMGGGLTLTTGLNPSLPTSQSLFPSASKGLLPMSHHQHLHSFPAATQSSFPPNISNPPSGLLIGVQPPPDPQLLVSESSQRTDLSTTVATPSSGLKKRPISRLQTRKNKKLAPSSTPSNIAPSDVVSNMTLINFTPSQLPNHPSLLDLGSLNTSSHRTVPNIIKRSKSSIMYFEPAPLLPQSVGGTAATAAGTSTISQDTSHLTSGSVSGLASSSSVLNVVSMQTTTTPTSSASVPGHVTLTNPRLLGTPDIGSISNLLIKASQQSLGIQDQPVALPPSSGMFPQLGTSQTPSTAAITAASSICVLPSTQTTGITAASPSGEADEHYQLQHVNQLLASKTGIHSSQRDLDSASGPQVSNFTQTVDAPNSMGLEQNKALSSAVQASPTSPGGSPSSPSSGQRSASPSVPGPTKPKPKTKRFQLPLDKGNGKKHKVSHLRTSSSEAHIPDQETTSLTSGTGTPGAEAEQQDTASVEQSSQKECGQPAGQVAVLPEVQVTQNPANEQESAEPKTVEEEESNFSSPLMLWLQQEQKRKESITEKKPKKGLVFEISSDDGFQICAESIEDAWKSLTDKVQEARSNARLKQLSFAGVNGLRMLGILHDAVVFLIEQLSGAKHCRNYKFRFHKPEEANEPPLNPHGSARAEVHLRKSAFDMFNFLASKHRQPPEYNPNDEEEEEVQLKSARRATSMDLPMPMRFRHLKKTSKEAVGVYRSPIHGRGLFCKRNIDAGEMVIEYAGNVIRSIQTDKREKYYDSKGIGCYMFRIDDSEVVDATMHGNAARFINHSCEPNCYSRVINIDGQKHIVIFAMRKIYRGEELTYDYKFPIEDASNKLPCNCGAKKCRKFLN
This is a hit validation assay that tests this hits identified in the primary screen in this secondary screen, using flurescein FP as a read-out.
NIH Molecular Libraries Probe Production Network [MLPCN]
NIH Chemical Genomics Center [NCGC]
PI Name: John Bushweller, University of Virgina
The affinity purified MLL-CXXC domain, unlabeled HOX-A9 DNA strand, fluorescein (FLSN) labeled HOX-A9 DNA strand were kindly supplied by the laboratory of Dr. John Bushweller, University of Virginia. All reagents were stored in single use aliquots at -80C.
Assay buffer: 50 mM TRIS-HCl pH 7.5, 50 mM NaCl, 1 mM DTT. Add 0.05% BSA prior to reaction setup.
1.Dispense 1 ul of a 7 uM MLL-CXXC solution prepared in assay buffer into column 1-48.
2.Transfer 23 nl of compounds and unlabeled HOX-A9 per well.
3.Incubate for 5 minutes at ambient.
4.Dispense 1ul of a 50 nM FLSN-HOX-A9 solution prepared in assay buffer into columns 1-48
5.Centrifuge for 30 seconds at 1000 RPM.
6.Incubate for 30 minutes at ambient.
7.Read using the Envision reader fluorescent polarization protocol.
Take `COc1cc(/C=C2/C(=O)NN(c3ccc(F)cc3)C2=O)cc([N+](=O)[O-])c1O`: the Potency is 71.1 µM (active).
In the case of `COc1ccc(-c2onc3ccc(C(C)=O)cc23)cc1`, the Potency was 10 µM (active).
As for `O=C1NN(c2ccccc2)C(=O)/C1=C/c1ccc(-c2cccc(C(=O)O)c2)o1`, the figure is 100 µM (active); as for `CCOC(=O)/C(N=Nc1cc(C(=O)O)cc(C(=O)O)c1)=C(\O)CCl`, 6.33 µM (active); as for `COc1ccc(S(=O)(=O)/N=C2\C=C(NS(=O)(=O)c3ccccc3)C(=O)c3ccccc32)cc1`, 50.3 µM (active).
